# Reference: PubChem BioAssay AID720485 (Milwaukee Institute for Drug Discovery, 2013)
# The list shows a part of the results. A number with no mark means an inactive call.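 Rule for the calls: active = percent inhibition of 50% or more; inactive = the rest.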
# Test system: Hepatitis C virus NS3 helicase
# Experiment: NS3h DNA-binding blockers re-examined – biochemical, fluorescence polarization, ChemBridge library, confirmation (AID 720485)
# Settings: NS3h binding to Cy5-dT15 DNA, at 100 µM, active compounds read high
smiles,measurement,value
CCOc1cc(C=C2C(=O)NC(=O)NC2=O)cc(Br)c1OCCOc1ccccc1C,inhibition,23.5%
